The record followed here is PubChem BioAssay AID504834 (National Center for Advancing Translational Sciences (NCATS), 2011).

Molecules are shown by their SMILES. Screen size: about 320,000 compounds; about 22,000 (6.9%) were called active. Roughly 27% stayed inconclusive and do not appear here. Only a selection was taken, and actives are over-represented in it overall. Values without a mark were called inactive. Calls follow the shape of the dose curve; as a rule, active = well fitted inhibition curve with a large enough effect; inconclusive = small, poorly fitted or top-dose-only effect, or another doubt; inactive = no such curve, though single readings can be large or run the other way.
% is scaled to controls: 0 for no effect and ±100 for the full control effect; potency is read from the fitted curve at half-maximal effect.

The nature of the experiment: Primary qHTS for delayed death inhibitors of the malarial parasite plastid, 96 hour incubation. As to conditions: P. falciparum luciferase reporter growth; series mostly up to 28.7 µM; activity change, negative = inhibition: at the top concentration. An excerpt: The goal of this screen is to discover new antimalarial compounds that act by inhibiting the development of the apicoplast in the malarial parasite Plasmodium falciparum. The biochemical processes that make this organelle essential for erythrocytic stage parasites are not well understood. However, antibiotics such as azithromycin and tetracycline, which target the apicoplast translational machinery, have a potent antimalarial effect.
We have developed a cell-based assay that measures parasite growth based on the expression of an integrated copy of a firefly luciferase reporter. To detect small molecules that cause this "delayed death" phenotype, erythrocytes infected with the luciferase-expressing parasites were incubated with compounds for either one or two generations, corresponding to 48 and 96 hours, respectively. Compounds that inhibit parasite growth in the second generation, but not the first, should be enriched in antimalarials that target the apicoplast. Growth inhibition is detected by a decrease in luciferase activity.
Assay Provider: David Fidock and Eric Ekland, Columbia University
Keywords: NIH Roadmap, MLPCN, MLI, MLSMR, qHTS, NCGC, qHTS, malaria, luciferase, viability
Four microliters of infected erythrocytes (2% hematocrit, 0.05% parasitemia final concentration) in culture medium were dispensed and the plates incubated for 96 hours at 37 C in 5% CO2. Two microliters of luciferase detection reagent was added and luminescence was detected by a ViewLux (PerkinElmer) reader.
On to `O=C(NCCCn1ccnc1)c1cc(-c2ccccc2)on1`, for which the “activity change, negative = inhibition” value is 4.54% (inactive).

Consider `CCN(CC(=O)NCc1ccc(Cl)cc1)C(=O)CSc1ccccc1`, for which the “activity change, negative = inhibition” value is -0.0811% (inactive).

On to `O=C(Nc1ccn(Cc2ccccc2)n1)c1cccc(F)c1`, for which the “activity change, negative = inhibition” value is -5.37% (inactive).

`O=C(COC(=O)Cn1[nH]c(=O)c2ccccc2c1=O)Nc1c(Cl)cccc1C(F)(F)F`: the “activity change, negative = inhibition” value is 34.6% (inactive).

In the case of `O=C(Nc1cccc(C(F)(F)F)c1)c1cnccn1`, the “activity change, negative = inhibition” value is 16.6% (inactive).

As for `Cc1ccccc1OC(=O)Cn1c(C(F)(F)F)nc2ccccc21`, the “activity change, negative = inhibition” value was 42.4% (inactive).

Consider `COc1ccc(Cc2nnnn2CC(=O)O)cc1`, for which the Potency was 1.65 µM (active).

With `CCCCN(C(=O)C1=NN(c2cc(C)ccc2C)C(=O)CC1)c1c(N)n(CCC)c(=O)[nH]c1=O`, the “activity change, negative = inhibition” value was -27.3% (inactive).

Take `CC(NC(=O)C(=O)Nc1nccs1)c1ccccc1` (stereo not drawn): the “activity change, negative = inhibition” value is 17.2% (inactive).

Regarding `Cc1ccnc(N2C(=O)c3ccc([N+](=O)[O-])cc3C2=O)c1`, the “activity change, negative = inhibition” value was -15.9% (inactive).

For `c1ccc(-c2nccc(-c3ccc(-n4cnc5ccccc54)cc3)n2)nc1`, the Potency was 4.15 µM (active).

Turning to `Cc1ccc2c(c1)N(CC(=O)NCCc1ccc(Cl)cc1)C(=O)c1cccnc1O2`, the Potency is 10.4 µM (active).

`CCOC(=O)C1(CCOc2ccccc2)CCN(Cc2cc(OC)cc(OC)c2)CC1`: the “activity change, negative = inhibition” value was 0.22% (inactive).

Take `Cc1ccccc1C1=NC(C(F)(F)F)(C(F)(F)F)c2c(n(-c3ccc(F)cc3)c(=O)[nH]c2=O)N1`: the Potency is 11.7 µM (active).

In the case of `Cc1c(C(=O)Nc2cccc(Cl)c2)cn2c(nc3ccccc32)c1C#N`, the Potency is 2.94 µM (active).

As to `Cc1ccc(CNCc2ccc3c(c2)OCO3)c(C)c1`, the “activity change, negative = inhibition” value is -28.5% (inactive).

Take `CSc1nc(C)nc2c1c(=O)n(C)c(=O)n2C`: the “activity change, negative = inhibition” value is 15.9% (inactive).

In the case of `COc1ccc(C2OC(=O)CC2C(=O)NC(C)C)cc1` (stereo not drawn), the Potency was 0.586 µM (active).

In the case of `O=c1cc(CO)oc(CN2CCC(Cc3ccccc3)CC2)c1O`, the “activity change, negative = inhibition” value was -8.24% (inactive).

In the case of `O=C(O)c1ccc(NC(=O)c2ccc(COc3ccc(Cl)cc3)o2)cc1`, the “activity change, negative = inhibition” value is -3.61% (inactive).

Regarding `Cc1nc2c(c(=O)n1Cc1ccco1)c1nc3ccccc3nc1n2Cc1ccccc1`, the activity change, negative = inhibition is 27.6% [at 5.75 µM].

Consider `Cc1cc(C(=O)N/N=C/c2ccccc2[N+](=O)[O-])c(C)o1`, for which the “activity change, negative = inhibition” value was 33.4% (inactive).

On to `COc1ccc(C(=O)NCC(=O)N/N=C/c2ccc([N+](=O)[O-])s2)cc1OC`, for which the “activity change, negative = inhibition” value is -64.3% (inactive).

As for `C/C(CCC(=O)OC[C@H]1O[C@H](C#Cc2ccccc2)C=C[C@@H]1Oc1ccc(C)cc1)=N\OC[C@@H](O)[C@H]1O[C@@H]2OC(C)(C)O[C@@H]2[C@H]1O`, the Potency is 13.1 µM (active).

`CC(CCc1ccccc1)NC(=O)c1cnc(Cl)c(Cl)c1` (stereo not drawn): the “activity change, negative = inhibition” value was -8.54% (inactive).

Turning to `COCCNc1nc(N)c([N+](=O)[O-])c(NCCO)n1`, the “activity change, negative = inhibition” value was 31.3% (inactive).

Consider `COCCN(C(=S)Nc1ccccc1OC)C1CCN(C(C)C)CC1`, for which the “activity change, negative = inhibition” value is -15.9% (inactive).

As to `CCCc1cc(C(=O)Nc2ccc(Cl)cn2)cs1`, the “activity change, negative = inhibition” value is -17.8% (inactive).

For the compound `O=C(Cc1ccc(Cl)cc1)NCc1nc(-c2ccccc2)no1`, the activity change, negative = inhibition is -24.9% [at 1.15 µM].

As for `COc1ccc(N2CCN(C(=O)c3ccc(N4CCCCS4(=O)=O)cc3)CC2)cc1`, the “activity change, negative = inhibition” value is 108% (inactive).

As for `COc1ccc2c3c(c(=O)oc2c1)C1O[C@](CCCCN2C(=O)c4ccccc4C2=O)(Cc2c1ccc1ccccc21)O3`, the activity change, negative = inhibition was 49.1% [at 5.75 µM].

Turning to `CCOC(=O)CNC(=O)CSc1ncccc1-c1nc2ccccc2[nH]1`, the “activity change, negative = inhibition” value is 6.22% (inactive).

For the compound `COc1ccc(NC(=O)CSc2nc3ccccc3c(=O)n2C)cc1`, the Potency is 1.85 µM (active).

As for `Nc1c(N(CCCO)C(=O)C2CCCC2)c(=O)[nH]c(=O)n1Cc1ccccc1`, the “activity change, negative = inhibition” value was 30.7% (inactive).

As for `COc1ccc(OCC(=O)NNC(=O)c2ccc(-c3ccccc3)cc2)cc1`, the “activity change, negative = inhibition” value is -17.4% (inactive).

As to `COc1ccc(S(=O)(=O)NC(C)c2ccccc2)cc1C(=O)N1CCCCC1` (stereo not drawn), the “activity change, negative = inhibition” value is 25.7% (inactive).

As to `COCCCN1C(=O)C(=O)/C(=C(/O)c2ccc(S(=O)(=O)N3CCOCC3)cc2)C1c1ccc(F)cc1` (stereo not drawn), the “activity change, negative = inhibition” value is 2.37% (inactive).

Turning to `CCOC(=O)C1=C(c2ccc(OC)cc2)C(=O)c2ccccc2C1=O`, the “activity change, negative = inhibition” value was 2.89% (inactive).

Regarding `O=C(Oc1ccc(Br)cc1)c1cccnc1`, the “activity change, negative = inhibition” value is 30.1% (inactive).

Turning to `CCN1CCN(C(=O)N[C@@H](C(=O)N[C@@H]2C(=O)N3C(C(=O)O)=C(CSc4nnnn4C)CS[C@H]23)c2ccc(O)cc2)C(=O)C1=O`, the “activity change, negative = inhibition” value is -3.93% (inactive).

`COc1cc(OC)c(-n2cc(-c3ccc(Cl)cc3)[nH]c2=O)cc1Cl`: the “activity change, negative = inhibition” value is 55.8% (inactive).

As to `CCOC(=O)c1cnc(SC)nc1Sc1ccc(Cl)cc1Cl`, the Potency is 9.28 µM (active).

As to `O=C(NC(Cc1ccc(O)cc1)C(=O)O)/C(=C/c1ccccc1)NC(=O)c1ccccc1` (stereo not drawn), the Potency is 11.7 µM (active).

`CC1(C)C(C=C(Cl)Cl)C1C(=O)NC(O)C(=O)c1ccccc1` (stereo not drawn): the “activity change, negative = inhibition” value is 21.7% (inactive).

As for `O=C(Nc1ccccc1)Nc1ccc(C(F)(F)F)cn1`, the “activity change, negative = inhibition” value was 38.6% (inactive).

Regarding `CC(C)(C)OC(=O)N/N=C/c1cn(-c2ccccc2)nc1-c1cccnc1`, the Potency was 2.33 µM (active).

As for `C/C(CC(=O)NCc1ccc(Cl)cc1)=N\NC(=O)COc1ccc(C)cc1Br`, the “activity change, negative = inhibition” value was -1.16% (inactive).

Regarding `Cc1sc(NC(=O)C2=COCCO2)c(C#N)c1C`, the “activity change, negative = inhibition” value was 126% (inactive).

As to `Cc1cccc(NC(=O)Nc2ccc3c(c2)OCO3)n1`, the “activity change, negative = inhibition” value was 128% (inactive).

Consider `CCc1nn(CCCC(=O)Nc2ccc(C)c(C)c2)c(=O)c2cc3occc3n12`, for which the “activity change, negative = inhibition” value was 0.0935% (inactive).

Regarding `O=C(CSc1n[nH]c(-c2cccs2)n1)N1CCCCC1`, the “activity change, negative = inhibition” value is 26.9% (inactive).

Regarding `CCOC(=O)N1CCC(N2Cc3cccc(C(=O)Nc4c(C)cccc4CC)c3C2=O)CC1`, the “activity change, negative = inhibition” value was 2.75% (inactive).

As to `COc1ccc(NC(=O)CCCNC(=O)Cn2cnc3sc4c(c3c2=O)CCCC4)cc1OC`, the “activity change, negative = inhibition” value was -7.58% (inactive).
